Results published in PMC4336329 (PLoS ONE, 2015).
The whole screen tested about 310,000 compounds, of which about 14,000 (4.5%) showed an effect of 50% or more. Effects have a minus sign here. What follows is part of a selection rich in strong results, with near analogues and random picks from the rest.

target: human ether-à-go-go-related gene (hERG) potassium channel (human, UniProt Q12809); assay: primary screen, population patch clamp on CHO cells stably expressing hERG; higher = less effect of the substance
Sequence (Q12809 whole entry, looked up): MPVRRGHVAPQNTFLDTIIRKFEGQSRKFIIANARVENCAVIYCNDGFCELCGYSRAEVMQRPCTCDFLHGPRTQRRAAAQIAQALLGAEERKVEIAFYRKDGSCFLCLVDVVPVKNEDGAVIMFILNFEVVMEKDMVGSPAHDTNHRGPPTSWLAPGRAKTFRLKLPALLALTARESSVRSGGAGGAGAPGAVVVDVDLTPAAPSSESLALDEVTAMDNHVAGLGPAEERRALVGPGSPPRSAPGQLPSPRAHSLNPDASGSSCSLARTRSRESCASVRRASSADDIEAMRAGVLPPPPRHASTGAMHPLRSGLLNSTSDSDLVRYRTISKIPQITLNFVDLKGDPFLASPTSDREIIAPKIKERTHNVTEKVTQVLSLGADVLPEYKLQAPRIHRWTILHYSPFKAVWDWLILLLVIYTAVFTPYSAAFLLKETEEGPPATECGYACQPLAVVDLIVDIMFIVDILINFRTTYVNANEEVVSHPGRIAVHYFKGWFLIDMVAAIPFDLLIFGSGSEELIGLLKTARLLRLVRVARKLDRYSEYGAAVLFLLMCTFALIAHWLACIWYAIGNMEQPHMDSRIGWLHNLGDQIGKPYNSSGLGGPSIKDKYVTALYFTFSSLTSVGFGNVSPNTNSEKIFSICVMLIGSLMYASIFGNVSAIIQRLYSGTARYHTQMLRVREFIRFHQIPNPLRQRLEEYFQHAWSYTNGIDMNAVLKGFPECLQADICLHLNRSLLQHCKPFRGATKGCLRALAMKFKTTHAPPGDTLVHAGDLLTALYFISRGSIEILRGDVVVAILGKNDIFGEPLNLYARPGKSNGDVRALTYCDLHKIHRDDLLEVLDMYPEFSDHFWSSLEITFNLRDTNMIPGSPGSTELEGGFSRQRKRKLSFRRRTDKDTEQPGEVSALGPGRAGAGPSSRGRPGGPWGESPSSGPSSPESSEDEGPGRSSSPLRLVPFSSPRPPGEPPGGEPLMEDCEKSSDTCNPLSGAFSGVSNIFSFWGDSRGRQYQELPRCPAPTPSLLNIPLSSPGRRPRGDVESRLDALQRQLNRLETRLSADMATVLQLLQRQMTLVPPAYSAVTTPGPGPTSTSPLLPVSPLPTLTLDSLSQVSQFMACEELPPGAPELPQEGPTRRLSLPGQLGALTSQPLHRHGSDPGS
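Note: peak tail current of the secondary pulse compared with the same well before compound.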

Structure (SMILES) | hERG current change (%, negative = inhibition) at 10uM [%]
C[C@H](NC(=O)N1CCn2c1nc1ccccc12)C(=O)NCc1ccccc1 | -13.6
CCOc1ccc(N2C(=O)/C(=C/c3ccco3)N(C)C2=S)cc1 | -4.46
Cc1cc(=O)c2ccc3ccccc3c2[nH]1 | 7.45
CCOC(=O)C1CCN(C(=O)c2ccc(OC3CCN(C(=O)CCOC)CC3)cc2)CC1 | 8.91
S=C(Nc1ccc(Cl)cc1Cl)NC1CCN(Cc2ccccc2)CC1 | -2.76
O=C1c2ccccc2NC(c2cccc(F)c2)N1Cc1ccco1 (centres unmarked) | -48.6
OC(COc1ccc(Cl)cc1)CN1CCN(c2ccccn2)CC1 (centres unmarked) | -68
Cc1cc(NC(=O)CSc2nc(-c3ccccc3)c(C#N)c(=O)[nH]2)no1 | -0.629
CCn1c(=O)n(CC)c2cc(NC(=O)CSc3ccc([N+](=O)[O-])cn3)ccc21 | -5.04
COc1cccc(-n2cc(CNCc3cn(C)nc3-c3ccccc3F)cn2)c1 | -19.3
COc1ccc(OC)c(CN2CCC(C(=O)N3CCN(c4ccccc4F)CC3)CC2)c1.O=C(O)C(=O)O | -65.3
CN(Cc1cnn(C)c1)C(=O)C1CCC(=O)N(Cc2ccc(Cl)cc2)C1 (centres unmarked) | -9.64
O=[N+]([O-])c1nn(-c2ccccc2)n(O)c1=NC1CCN(Cc2ccccc2)CC1 | -58.1
CCOc1ccc(Nc2oc(-c3ccco3)nc2C#N)cc1 | -1.69
CCN(CC(=O)NCc1cccs1)C(=O)COc1ccc(C(N)=O)cc1 | 6.69
N/C(=N\OC(=O)c1ccc2ccccc2c1)c1cccc([N+](=O)[O-])c1 | 5.05
C=CCc1cccc(/C=N/NC(=O)COc2ccc(-n3cnnn3)cc2)c1O | 11.3
Clc1cc(Br)ccc1OCCCNCc1ccccc1.O=C(O)C(=O)O | -30.1
Cc1ccc(CNC(=O)c2ccccc2NS(=O)(=O)c2ccc(Cl)nc2)cc1 | 12.6
COc1ccc(CCNC(=O)COC(=O)C2COc3ccccc3O2)cc1 (centres unmarked) | -0.23

Structure (SMILES) | hERG current change (%, negative = inhibition) at 10uM [%]
Br.CC(=O)c1ccc(N2Cc3ccccc3C3(CCOCC3)C2=N)cc1 | -57.5
COc1ccc(C2Nc3ccccc3C(=O)N2Cc2ccccc2)cc1CN1CCOCC1 (centres unmarked) | -63.5
CCC(=O)Nc1ccc2c(c1)nc(CN1CCCCC1)n2C | 15
COCCCNC(=O)c1cn(Cc2c(F)cccc2Cl)nn1 | -3.65
COC(=O)CN1C(CN2CCOCC2)=Nc2ccc(Br)cc2C1c1ccccc1 (centres unmarked) | -75.3
O=C(NC1CCN(Cc2ccccc2)CC1)c1ccccc1F | -23.7
CN(CC(=O)Nc1ccc(F)cc1)C(=O)COC(=O)c1cc([N+](=O)[O-])ccc1N1CCOCC1 | -64.3
COc1ccc(OC)c(-n2cc3c(=O)n(C)c(=O)n(C)c3c2)c1 | -8.58
O=C(COC(=O)C1C2CC3OC(=O)C1C3C2)Nc1ccc(F)cc1 (centres unmarked) | 13.2
O=C(COC(=O)c1cc(Cl)ccc1O)NC(=O)NCc1ccccc1 | 4.6
O=C(CCN1C(=O)/C(=C/c2ccc(F)cc2)SC1=S)Nc1cc([N+](=O)[O-])ccc1O | 15
Cc1cccc(-n2nnc3c(=O)n(Cc4ccccn4)cnc32)c1 | -7.65
O=C([O-])c1ccccc1-[n+]1c(-c2ccccc2)cc(-c2ccccc2)cc1-c1ccccc1 | -3.82
O=C(c1cc([N+](=O)[O-])ccc1N1CCOCC1)N1CCN(c2ccc([N+](=O)[O-])cc2)CC1 | -79.8
COc1cccc(OC)c1C(=O)Nc1ccccc1N1CCCC1 | -74.6
Cl.NC(N)=NC(N)=Nc1cccc(Cl)c1 | -2.14
CC(C)C(c1nnnn1Cc1cccs1)N1CCN(C(=O)c2ccco2)CC1 (centres unmarked) | -31.6
CCC1CCCCN1S(=O)(=O)c1ccccc1 (centres unmarked) | -13
COc1ccc(CNC(=O)C2CCC(CNS(=O)(=O)c3cccs3)CC2)cc1 (centres unmarked) | -18.9
O=C(CN1CCN(S(=O)(=O)c2ccc(Br)cc2)CC1)N/N=C/c1ccncc1 | -70.6

Structure (SMILES) | hERG current change (%, negative = inhibition) at 10uM [%]
Cc1ccsc1C(=O)N1CCN(c2ncc(C(F)(F)F)cc2Cl)CC1 | -21
Fc1ccc(-c2nn(-c3ccccc3)cc2CNCc2ccccc2)cc1 | 1.75
CCOC(=O)N1CCN(C(=O)COC(=O)C2CCN(S(=O)(=O)c3c(Cl)cccc3Cl)CC2)CC1 | -38.1
Cc1cc(C)nc(N2CCCC(CCC(=O)NCc3ccc(F)c(F)c3)C2)n1 (centres unmarked) | -1.25
CNc1cncc(C(=O)O)c1 | 7.43
COCCNC(=O)C1CCN(Cc2cccc(OCc3ccccc3)c2)CC1 | -12.2
COc1ccc(NC(=S)N2CCCN(Cc3cc(C)ccc3C)C2)cc1 | -12.7
C=CCN1C(=O)N/C(=C/c2ccc(C)o2)C1=O | 9.15
[O-][n+]1onc2c1CCC1N(O)C(c3ccccc3)CC21O (centres unmarked) | 14.7
N#Cc1cc([N+](=O)[O-])ccc1N1CCN(c2ccccc2O)CC1 | -35
CC(C(=O)O)n1cc(Cl)cn1 (centres unmarked) | 8.82
CC(C)(C)n1cnc2cc(NCc3ccccc3O)ccc21 | -10.1
O=C(CSc1nnc(-c2ccncc2)n1Cc1ccco1)N1c2ccccc2Sc2ccc(Cl)cc21 | -2.92
O=c1ccc(-c2ccc([N+](=O)[O-])cc2)nn1-c1ccccc1 | -55
O=C1CCN(CCCc2ccccc2)CCN1[C@H](CO)c1ccccc1 | -29.7
Nc1nc(N2CCN(Cc3ccccc3)CC2)n[nH]1 | 24.7
CCOc1ccc(Cl)cc1CNCCc1ccc(F)cc1.Cl | -48
O=C(Nc1ccnn1C1CCN(Cc2c[nH]c3ccccc23)CC1)c1ccccc1 | -44.7
O=C(NC1CCCCC1)c1cc2ccccc2cc1O | -12.7
